A selection: hits, their analogues and other compounds. The true share with any hit is near 2.4%.
WRN helicase inh – blocks human WRN helicase; Q14191; WRN helicase unwinding, fluorescent forked duplex, kinetic; Potency, µM (titrated, usually from 114 µM), inactives show at the highest dose activity change, negative = inhibition, hits mostly inhibitors; 360,000 tested, 0.46% active; AID 651768; note: % is set by controls: 0 for no effect and ±100 for the full control effect; nearly all actives have a fitted effect of over 55% in size
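Primary qHTS, 1536-well format. 20 nM WRN + compound, 15 min RT; start with 100 nM forked fluorophore/quencher duplex, 2 mM ATP (final); kinetic read ex 525/em 598 nm.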
Pol beta inh – inhibitors of human DNA polymerase beta. Pol beta primer extension/strand displacement, fluorescence kinetic. Potency, µM (top dose mostly 114 µM), for the others: at the highest dose activity change, negative = inhibition, actives largely listed as inhibitors. 340,000 tested, 1.3% active; note: % is set by controls: 0 for no effect and ±100 for the full control effect
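Homogeneous kinetic assay of primer extension and strand displacement by 10 nM Pol beta, preincubated 15 min at room temperature with compound before 50 nM substrate (final) was added. Read at 0 and 10 min; four-parameter Hill fit.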
POLI inh – DNA polymerase iota (human) inhibition. Q9UNA4. Pol iota fluorescent replication assay, 10 min. Potency, µM (series often up to 115 µM), for the others: top-dose activity, negative = inhibition, hits mostly inhibitors. 390,000 tested, 1% active. AID 588590
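Fluorescent replication assay read twice, at 0 min and 10 min after adding 50 nM (final) substrate. Enzyme (10 nM) and compounds were first incubated 15 min at room temperature; enzyme-free buffer wells were negative controls.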
POLH inh – DNA polymerase eta (human) inhibition; recombinant Pol eta, fluorescent DNA replication assay; Potency, µM (titrated, usually from 114 µM), inactives show top-dose activity change, negative = inhibition, usual class: inhibitors; 390,000 tested, 1.2% active; Q9Y253; AID 588591; note: % is set by controls: 0 for no effect and ±100 for the full control effect
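Pol eta (10 nM) was preincubated with compounds for 15 min at room temperature, after which fluorescent replication substrate (50 nM final) was added to start the reaction. Fluorescence was read kinetically at 0 and 10 min.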
FEN1 inhibitor – blocks human flap endonuclease 1; P39748; Recombinant FEN1 flap cleavage, fluorescence, 15 min; Potency, µM (doses to about 114 µM), without a hit: at the top dose activity change, negative = inhibition, hits mostly inhibitors; 390,000 tested, 0.35% active; AID 588795; note: % is set by controls: 0 for no effect and ±100 for the full control effect; nearly all actives have a fitted effect of over 65% in size
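In this screen, 50 nM flap DNA substrate was added to 10 nM FEN1 pretreated with compound for 15 min at room temperature; cleavage was followed with reads at 0 and 15 min, and Hill fitting gave concentration–response parameters.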
Pol kappa inh – DNA polymerase kappa (human) inhibition; Q9UBT6; purified Pol kappa, fluorescent DNA synthesis assay, 10 min; Potency, µM (titrated, usually from 107 µM), without a hit: at the top dose activity, negative = inhibition, most hits filed as inhibitors; 400,000 tested, 0.53% active; note: % is set by controls: 0 for no effect and ±100 for the full control effect
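Activity was followed as the change in fluorescence between reads at 0 and 10 min after starting the reaction with 50 nM substrate. Beforehand, 10 nM polymerase had been preincubated with compound for 15 min at room temperature.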
Starred values were filed as active, the others as inactive; [ ] = remark or other dose. Calls come from the whole dose curve; as a rule, active = well fitted curve in the direction sought with a large enough effect; inconclusive = small, poorly fitted or top-dose-only effect, or another doubt; inactive = no such curve, though single readings can be large; an effect the other way counts as inactive or inconclusive. Potency is the fitted concentration of half-maximal effect.

What do the screens show for `CC(C)(C)c1ccc(S(=O)(=O)N2CCC(Oc3ccc(-n4cnnn4)cc3)CC2)cc1`?
Pol beta inh: 22%; POLI inh: 20%; POLH inh: -8%; FEN1 inhibitor: -11%; Pol kappa inh: 2%

What do the screens show for `Fc1ccc(/C=C/c2ccc3ccccc3n2)cc1`?
POLI inh: -4%; FEN1 inhibitor: -7%; Pol kappa inh: inconclusive

What do the screens show for `COc1ccc(NC2CCCN(C(=O)c3cccc(C)n3)C2)cc1OC` (stereo not given)?
WRN helicase inh: -4%[11.6 µM]; Pol beta inh: 3%; POLI inh: 50µM*; POLH inh: -2%; FEN1 inhibitor: 1%; Pol kappa inh: inconclusive

What do the screens show for `O=C(NCCCN1CCOCC1)C(=O)N/N=C/c1c(Cl)cccc1Cl`?
WRN helicase inh: -3%; Pol beta inh: 0%; POLI inh: 57%; POLH inh: -28%; FEN1 inhibitor: 6%; Pol kappa inh: -1%

How did O=C(c1ccc2c(c1)N(Cc1ccccc1)C(=O)c1ccccc1S2(=O)=O)N1CCN(c2ccccc2)CC1 do in these assays?
Pol beta inh: 2%; POLI inh: 1%; FEN1 inhibitor: 9%; Pol kappa inh: -10%

What do the screens show for `CCc1nn2c(=O)cc(COC(=O)c3ccccc3NC(=O)COc3ccc(C)c(C)c3)nc2s1`?
Pol beta inh: 0%; POLI inh: 0%; POLH inh: 7%; FEN1 inhibitor: 5%; Pol kappa inh: -5%[60.1 µM]

What do the screens show for `COc1cccc(-c2nn(-c3ccccc3)cc2C(=O)OCC(=O)Nc2ncc(Cl)cc2Cl)c1`?
WRN helicase inh: -19%; Pol beta inh: -5%[57.1 µM]; POLI inh: -3%; POLH inh: 5%; FEN1 inhibitor: 13%; Pol kappa inh: -23%

Results for CCc1ccc(S(=O)(=O)/N=C2\C=C(NS(=O)(=O)c3ccccc3)C(=O)c3ccccc32)cc1 ?
WRN helicase inh: -12%; Pol beta inh: inconclusive; POLI inh: inconclusive; POLH inh: 89µM*; FEN1 inhibitor: -20%; Pol kappa inh: -27%

What do the screens show for `COCCN(C(=O)COC(=O)/C=C/c1ccc(C)o1)c1c(N)n(Cc2ccccc2)c(=O)[nH]c1=O`?
WRN helicase inh: -1%; Pol beta inh: -6%; POLI inh: 79µM*; POLH inh: -11%; FEN1 inhibitor: 10%; Pol kappa inh: -7%

What do the screens show for `CCSc1nnc(NC(=O)C2CCCCC2)s1`?
WRN helicase inh: 6%; Pol beta inh: 1%; POLI inh: 20%; POLH inh: -17%; FEN1 inhibitor: -2%; Pol kappa inh: -5%

What do the screens show for `CC(=O)Nc1nonc1-c1nnc(SCC(=O)Nc2cc(C)ccc2C)n1-c1ccccc1`?
Pol beta inh: 6%; POLI inh: 10%; POLH inh: -12%; FEN1 inhibitor: 12%; Pol kappa inh: 6%

How did CC(=O)Nc1nonc1-c1nc2ccccc2n1N(C(C)=O)C(C)=O do in these assays?
WRN helicase inh: -25%[57.1 µM]; Pol beta inh: 35µM*; POLI inh: inconclusive; POLH inh: inconclusive; FEN1 inhibitor: 1%; Pol kappa inh: -17%

Results for Cc1ccc(Cc2c(C)nc3nc(SCC(=O)NCCC(C)C)nn3c2C)cc1 ?
Pol beta inh: 0%; POLI inh: -11%; POLH inh: 10%; FEN1 inhibitor: -3%; Pol kappa inh: -6%

How did COc1ccc(N2CCN(C(=O)CN3C(=O)CSc4c3c(C)nn4-c3ccccc3)CC2)cc1 do in these assays?
Pol beta inh: -8%; POLI inh: -12%; POLH inh: -14%; FEN1 inhibitor: 12%; Pol kappa inh: 0%

What do the screens show for `CC(=O)C(C(C)=O)C1(O)C(=O)c2ccccc2C1=O`?
WRN helicase inh: 9%; Pol beta inh: inconclusive; POLI inh: 3.2µM*; POLH inh: 89µM*; FEN1 inhibitor: -4%; Pol kappa inh: -2%

How did O=C1OCCC1N(C(=O)C1CC1)c1cccc(Cl)c1 (stereo not given) do in these assays?
Pol kappa inh: -4%[60.1 µM]
